According to article PMC10338342:

Assays:
Protein max = Protein max (UniProt P61244); experiment: cross-link between two proteins; cross-linking mass spectrometry; other
Histone H3.1 = Histone H3.1 (UniProt P68431); experiment: cross-link between two proteins; cross-linking mass spectrometry
Histone H4 = Histone H4 (UniProt P62805); experiment: as above
Histone H2B type 1-J = Histone H2B type 1-J (UniProt P06899); experiment: as above

Sequence of Myc proto-oncogene protein, P01106 (P01106 whole entry): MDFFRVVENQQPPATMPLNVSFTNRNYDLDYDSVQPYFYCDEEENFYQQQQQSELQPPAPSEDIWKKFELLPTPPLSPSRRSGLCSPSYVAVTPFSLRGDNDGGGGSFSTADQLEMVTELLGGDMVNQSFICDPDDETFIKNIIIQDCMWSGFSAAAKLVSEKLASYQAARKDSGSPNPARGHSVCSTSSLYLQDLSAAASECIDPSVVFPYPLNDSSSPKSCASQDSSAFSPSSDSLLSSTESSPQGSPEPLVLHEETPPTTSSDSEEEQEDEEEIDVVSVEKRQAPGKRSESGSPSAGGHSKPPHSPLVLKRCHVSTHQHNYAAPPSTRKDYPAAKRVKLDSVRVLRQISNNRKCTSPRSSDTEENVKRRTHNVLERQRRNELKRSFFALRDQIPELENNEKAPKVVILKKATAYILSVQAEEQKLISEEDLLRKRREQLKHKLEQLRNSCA
Sequence of Protein max (P61244 whole entry): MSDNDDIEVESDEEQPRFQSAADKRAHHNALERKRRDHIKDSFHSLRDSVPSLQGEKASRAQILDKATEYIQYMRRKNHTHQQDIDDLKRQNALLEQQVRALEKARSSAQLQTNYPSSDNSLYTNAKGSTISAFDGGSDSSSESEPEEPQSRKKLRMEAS

Row | Substance | listed as a hit (Protein max) | listed as a hit (Histone H3.1) | listed as a hit (Histone H4) | listed as a hit (Histone H2B type 1-J)
1 | Myc proto-oncogene protein, P01106 | yes |  |  | 
2 | Histone H2B type 1-J, P06899 |  | yes | yes | 
3 | Histone H2A type 1-B/E, P04908 |  | yes | yes | yes
